# Source: PubChem BioAssay
# VACV Venus inh: inhibitors of vaccinia virus (Venus reporter). Vaccinia virus Venus reporter expression, fluorescence. Potency, µM (highest dose often 36.5 µM), for inactives: at the highest dose activity change, negative = inhibition, most hits filed as inhibitors. actives 0.46% (n = 330,000); calls by dose curve; tested in A549 cells; further: on the % scale 0 is the no-effect control and ±100 the full control effect; nearly all actives have a fitted effect of over 30% in size
# Pf growth 48h: inhibits P. falciparum growth in the first generation, 48 h; P. falciparum luciferase growth in erythrocytes, 48 h; Potency, µM (titrated, usually from 28.7 µM), without a hit: top-dose activity change, negative = inhibition, most hits filed as inhibitors; actives 5.9% (n = 310,000); AID 504832; further: on the % scale 0 is the no-effect control and ±100 the full control effect
#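 Here the parasites carry a stable luciferase gene and grow inside erythrocytes in Albumax-based RPMI medium with compound for one erythrocytic cycle. Activity is scored as loss of luminescent signal.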
# NS1 function inh: inhibitors of influenza NS1 protein function. Potency, µM (top dose mostly 46.1 µM), for the others: at the top dose activity, positive = more growth. actives 0.4% (n = 270,000). AID 2326; calls by dose curve; further: actives are rising curves; nearly all actives have a fitted effect of over 50% in size
#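 In this qHTS, NS1 from influenza A is expressed in budding yeast, where it slows growth. Cells are switched from glucose to 2% galactose medium (pH 6.0, -URA), treated with compound, and growth recovery is read at OD600.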
# Pf growth 96h: inhibits malaria parasite growth, 96 h; Potency, µM (highest dose often 28.7 µM), without a hit: at the top dose activity change, negative = inhibition, hits mostly inhibitors; actives 6.9% (n = 320,000); P. falciparum luciferase reporter growth, 96 h; further: on the % scale 0 is the no-effect control and ±100 the full control effect
#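 Plates of compound plus infected erythrocytes (2% hematocrit, 0.05% parasitemia final) incubate 96 hours, 37 C, 5% CO2. Detection reagent added; reduced luminescence from the parasites' luciferase reporter flags inhibition.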
# HCV inhibitor: HCV inhibition. Huh7.5.1 HCVcc-Cre infection, luciferase reporter, 44 h. Potency, µM (series often up to 41.8 µM), inactives show at the top dose activity change, negative = inhibition, actives largely listed as inhibitors. actives 3.4% (n = 340,000). AID 651820; further: on the % scale 0 is the no-effect control and ±100 the full control effect
#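 Cells seeded at 1,000/well and cultured 4 h, then compounds added followed by HCVcc-Cre virus (~0.5 moi). After 44 h further culture, luciferase substrate was added, plates held 15 min at room temperature, and luminescence read for 15 sec.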
# VACV mCherry inh: vaccinia inhibition (mCherry reporter); Vaccinia virus mCherry reporter infection, fluorescence; Potency, µM (doses to about 36.5 µM), for the others: top-dose activity change, negative = inhibition, usual class: inhibitors; actives 0.63% (n = 310,000); AID 720579; calls by dose curve; tested in A549 cells; further: on the % scale 0 is the no-effect control and ±100 the full control effect; nearly all actives have a fitted effect of over 35% in size
# Starred values were filed as active, the others as inactive; i = inactive; ? = inconclusive; . = not tested or not shown; ! = repeats disagree; [ ] = dose if it differs, or a comment. Only some compounds are listed: those with a hit (about 11% of all), similar ones and a draw of the others. Unless noted, the call rests on the fitted dose curve; in most records, active means well fitted inhibition curve with a large enough effect; inconclusive means small, poorly fitted or top-dose-only effect, or another doubt; inactive means no such curve, though single readings can be large or run the other way. Potency means the concentration at half of the fitted maximal effect.
SMILES,VACV Venus inh,Pf growth 48h,NS1 function inh,Pf growth 96h,HCV inhibitor,VACV mCherry inh
CCOc1ccc(NS(=O)(=O)c2ccc(NC(=S)NC(=O)CC(C)C)cc2)cc1,?,.,14%,?,11µM*,.
COc1ccc(CNCC(O)(c2ccccc2)c2ccc(Cl)cc2)cc1 (stereo not drawn),.,2.3µM*,-13%,2.3µM*,?,.
Cc1cc(F)ccc1C(O)c1ncc(-c2ccccc2)[nH]1 (stereo not drawn),4%,.,.,.,.,10%
CC(C)CC(=O)Nc1nc(-c2ccc(S(=O)(=O)N3CCOCC3)cc2)cs1,-8%,?,11%,?,?,-2%
Fc1ccccc1N=C1NN=C(c2ccccc2)CS1,?,?,.,-44%,?,-18%
Cc1cc(C(=O)Nc2cnn(Cc3ccc(Cl)cc3Cl)c2)no1,.,4.1µM*,-11%,86%,-8%,.
Cc1nn2c(c1-c1ccc(Cl)cc1)N=C(c1ccco1)CC2c1ccccc1 (stereo not drawn),-20%,?,6%,17µM*,2.5µM*,?
CCN(CC)C(=O)Oc1ccccc1NC(C)=O,.,8%,11%,9.3µM*,3%,.
N#Cc1nc(-c2ccccc2F)oc1NCCN1CCOCC1,10%,.,-8%,9.3µM*,-5%,4%
COC(=O)[C@]1(CC(C)C)N[C@H](c2ccc(-c3ccc(F)cc3)c(OC)c2)[C@@H]2C(=O)N(C)C(=O)[C@@H]21,-26%,7.4µM*,.,1.9µM*,?,-2%
CCN(CC)CCCNC(=S)N1CCN(c2nc(-c3ccc(F)cc3)cs2)CC1,?,9.3µM*,17%,-20%,4µM*,i
O=c1ccc2[n+]([O-])c3ccc(O)cc3oc-2c1,.,1.9µM*,-51%,4.7µM*,12%,.
COc1ccc(CNC(=S)Nc2ccccc2)cc1,-13%,?,?,13µM*,-17%,-13%
CCCOC(=O)CSC1=C(C#N)C(c2ccccc2Cl)CC(=O)N1 (stereo not drawn),-15%,.,13%,?,32µM*,-28%
CN1CCN(Cc2nc3c(c(=O)n(C)c(=O)n3C)n2Cc2ccccc2Cl)CC1,.,.,-16%,.,.,.
CCN1CCN(CCCNC(=O)c2ccccc2NC(=O)C2=C(C)OCCS2)CC1,.,-31%,4%,?,13%,.
Cc1ccc(-n2nc3ccc(N)cc3n2)cc1,-5%,58%,2%,22%,?,-10%
CCCc1cc(C(=O)Cc2nc3ccccc3s2)c(O)cc1O,-8%,?,10%,?,6%,-18%[1.46 µM]
O=C(CNC(=S)N(Cc1ccccc1)Cc1cccnc1)NC1CCCCC1,-1%,?,-3%,9.3µM*,-10%,i
Oc1c(C(Nc2ccccn2)c2cccnc2)cc(Cl)c2cccnc12 (stereo not drawn),?,4.7µM*,-55%,90%,?,?
COc1ccc(OCCOC(=O)c2ccc(-n3cnnn3)cc2)cc1,-5%,.,-59%,?,1%,i
Cc1[nH]c2ccccc2c1C(=O)C(C)OC(=O)c1ccc(NC(=O)CC#N)cc1 (stereo not drawn),-16%,3.7µM*,.,3.3µM*,-26%,-6%
OCCN1CCN(C(=S)Nc2cccc(C(F)(F)F)c2)CC1,-8%,-9%,0%,97%,1%,-6%[7.34 µM]
CCN(C(=O)CCc1nc(-c2ccc(C)cc2)no1)c1cc(C)ccc1C,-10%,.,.,.,.,-14%
Cc1sc(NC(=O)c2ccco2)c(C(c2cccnc2)N2CCN(CCO)CC2)c1C (stereo not drawn),.,?,.,?,-2%,.
SMILES,VACV Venus inh,Pf growth 48h,NS1 function inh,Pf growth 96h,HCV inhibitor,VACV mCherry inh
CCCCn1cc(C(=O)c2cc(Br)ccc2O)cc(C#N)c1=O,?,1.7µM*,8%,2.1µM*,11µM*,.
O=C(Cn1c(=O)n(Cc2ccc3c(c2)OCO3)c(=O)c2ccccc21)N1CCCc2ccccc21,-20%,10µM*,-16%,.,14%,.
Cc1ccc(-c2cc(C(F)(F)F)c(C#N)c(=O)[nH]2)cc1,-1%,2%,-7%,-3%,?,-4%
CCOc1ccc(C(=O)NCCC2=CCCCC2)cc1OCC,-4%,-16%,-5%,28%,5µM*,-5%
Cc1cc(C)c(S(=O)(=O)NCC(c2ccco2)N2CCc3ccccc3C2)c(C)c1 (stereo not drawn),-16%,9.3µM*,.,?,1%,-3%
Cc1oc(C(C)(C)C)cc1C(=O)N1CCN(C(c2ccccc2)c2ccccc2)CC1,-3%[7.34 µM],5.9µM*,0%,12µM*,-24%,i[7.34 µM]
COc1ccc(C2N=C(N)N=C(N)N2c2ccc(C)cc2)cc1 (stereo not drawn),-9%,.,7%,5.9µM*,-5%,-8%
CCOC(=O)c1c(NC(=O)COC(=O)c2ccc(Cl)nc2)sc(C(=O)N(C)C)c1C,-18%,?,.,-5%,-9%,-16%
COc1ccc2c(c1)c(C(O)CN1CCC(Cc3ccccc3)CC1)c(C)n2C (stereo not drawn),-14%,13µM*,10%,10µM*,?,-20%
Cc1ccc(-n2ncc3c(=O)n(CC(=O)N4CCCCCC4)cnc32)cc1,-16%,-4%,0%,.,-1%,.
COc1cccc(CC2(CO)CCCN(Cc3[nH]c4ccc(C)cc4c3C)C2)c1 (stereo not drawn),?,9.3µM*,2%,5.9µM*,?,11µM*
COc1ccccc1Nc1nc(-c2sc(N)nc2C)cs1,.,-22%,4%,?,-15%,.
N#Cc1cc2ccncc2c2ccccc12,-8%,.,.,.,.,i
COc1cccc(NC(=O)CN(C)C(=O)c2ccc(-c3ccc(Cl)cc3)o2)c1,-25%,1.7µM*,.,5.9µM*,-5%,-18%
Cc1ccc(Cn2c(N3CCNCC3)nc3c2c(=O)[nH]c(=O)n3C)cc1,.,?,11%,-19%,7%,.
COc1cccc(CNC(=O)c2nnn(CC(=O)Nc3c(C)cccc3C)c2N)c1,.,-5%,12%,?,-8%,.
O=C(CSc1nnc(-c2ccccc2F)o1)N1CCCC1,-12%,40%,13%,-7%,4%,-6%
COc1ccc(CNC(=O)C2CCC(CNS(=O)(=O)c3ccccc3)CC2)cc1 (stereo not drawn),-27%,3.7µM*,-6%,0%,?,-12%
O=C(Nc1ccc(Cc2ccncc2)cc1)c1ccc([N+](=O)[O-])o1,?,?,-103%,-23%,?,10µM*
